Results as given in PubChem BioAssay (NCATS).
Inconclusive results are not listed. Calls of active or inactive are those of the source. Calls come from the whole dose curve; as a rule, active = well fitted curve in the direction sought with a large enough effect; inconclusive = small, poorly fitted or top-dose-only effect, or another doubt; inactive = no such curve, though single readings can be large; an effect the other way counts as inactive or inconclusive. Residues, ends and D or L forms follow the SMILES beside them. *: point of attachment. Cbz = O=C(OCc1ccccc1)*

What was measured:
[1] = Quantitative High-Throughput drug screen in 47 multiple myeloma cell lines against the NCATS MIPE library collection: Karpas25_ECACC cell viability assay (AID 1918968; note: nearly all actives have a fitted effect of over 35% in size)
Outline: (§1)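 CellTiter-Glo luminescence (ATP) after 48 h compound exposure, 37C/5% CO2; 500 cells/well; MIPE 4.0 approved/investigational drugs pinned in; DMSO = 100%, media only = 0% viability.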

[2] = Quantitative High-Throughput drug screen in 47 multiple myeloma cell lines against the NCATS MIPE library collection: KMS27_JCRB cell viability assay (AID 1918970); settings: KMS27 myeloma cells, CellTiter-Glo ATP viability, 48 h; viability (% of DMSO): at 45.8 µM (top of the series); note: nearly all actives have a fitted effect of over 30% in size
Outline: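 Each line is seeded at 500 cells per well and treated with library compounds for 48 hours under 37 °C, 5% CO2. CellTiter-Glo is then added for 5 min at room temperature before median relative luminescence is recorded.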

[3] = Quantitative High-Throughput drug screen in 47 multiple myeloma cell lines against the NCATS MIPE library collection: KMS12BM_JCRB cell viability assay (AID 1918971); note: nearly all actives have a fitted effect of over 35% in size
Outline: (§2)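 Steps: seed 500 cells per well; pin-transfer MIPE 4.0 library; incubate 48 h at 37C, 5% CO2, humidified; add CellTiter-Glo, 5 min room temperature; read luminescence.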

[4] = Quantitative High-Throughput drug screen in 47 multiple myeloma cell lines against the NCATS MIPE library collection: KMS12PE_JCRB cell viability assay (AID 1918972); note: nearly all actives have a fitted effect of over 30% in size
Outline: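 Myeloma cell lines, 500 cells per well, exposed to MIPE 4.0 library compounds for 48 h at 37C, 5% CO2. Viability from ATP by CellTiter-Glo luminescence; normalised to DMSO (100%) and media-only (0%) wells.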

[5] = Quantitative High-Throughput drug screen in 47 multiple myeloma cell lines against the NCATS MIPE library collection: MOLP8_DSMZ cell viability assay (AID 1918977); note: nearly all actives have a fitted effect of over 45% in size
Outline: (§3)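 500 cells/well per myeloma line exposed to pinned MIPE 4.0 compounds for 48 h at 37 °C, 5% CO2. Viability read as ATP by CellTiter-Glo luminescence, normalised to DMSO-only (100%) and media-only (0%) wells.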

[6] = Quantitative High-Throughput drug screen in 47 multiple myeloma cell lines against the NCATS MIPE library collection: NCIH929_DSMZ cell viability assay (AID 1918978); note: nearly all actives have a fitted effect of over 35% in size
Outline: as §3

[7] = Quantitative High-Throughput drug screen in 47 multiple myeloma cell lines against the NCATS MIPE library collection: KMS20_JCRB cell viability assay (AID 1918973); note: nearly all actives have a fitted effect of over 45% in size
Outline: as §1

[8] = Quantitative High-Throughput drug screen in 47 multiple myeloma cell lines against the NCATS MIPE library collection: KMS26_JCRB cell viability assay (AID 1918975); note: nearly all actives have a fitted effect of over 45% in size
Outline: as §2

[9] = Quantitative High-Throughput drug screen in 47 multiple myeloma cell lines against the NCATS MIPE library collection: MMM1_PLB cell viability assay (AID 1918976); note: nearly all actives have a fitted effect of over 35% in size
Outline: as §3

[10] = Quantitative High-Throughput drug screen in 47 multiple myeloma cell lines against the NCATS MIPE library collection: KMS21BM_JCRB cell viability assay (AID 1918974); settings: ATP luminescence, 48 h; viability: at 45.8 µM (top of the series)
Outline: as §1

Measured: Potency
Potency is the fitted concentration of half-maximal effect.

CCCNS(=O)(=O)Nc1ncnc(OCCOc2ncc(Br)cn2)c1-c1ccc(Br)cc1
inactive: [1] | [2] | [3] | [4] | [5] | [6]

CC(=O)OCC(=O)[C@@]1(O)CC[C@H]2[C@@H]3CCC4=CC(=O)CC[C@]4(C)[C@@H]3C(=O)C[C@@]21C
inactive: [1] | [2] | [3] | [4] | [7] | [5] | [6]

CCS(=O)(=O)Nc1ccc2[nH]c(O)c(C(=Nc3ccc(CN4CCCCC4)cc3)c3ccccc3)c2c1
active: [1] 0.235 µM | [2] 0.132 µM | [3] 13.2 µM | [4] 0.148 µM | [7] 0.296 µM | [8] 0.469 µM | [9] 0.209 µM | [6] 0.105 µM

O=C(O)c1ccc(Nc2ncc3c(n2)-c2ccc(Cl)cc2C(c2c(F)cccc2F)=NC3)cc1
active: [1] 14.8 µM | [3] 0.296 µM | [7] 14.8 µM | [10] 0.743 µM | [6] 4.18 µM
inactive: [2] | [9]

COc1cc2ncnc(Nc3cccc(Br)c3)c2cc1OC
active: [1] 0.526 µM | [2] 23.5 µM | [3] 0.0418 µM | [4] 14.8 µM | [7] 0.743 µM | [8] 16.6 µM | [5] 20.9 µM

O=C1c2c(O)cccc2[C@@H]([C@@H]2O[C@H](CO)[C@@H](O)[C@H](O)[C@H]2O)c2cc(CO)cc(O)c21
inactive: [1] | [2] | [3] | [4] | [7] | [8] | [5] | [6]

CC(C)C[C@@H](C=O)NC(=O)[C@H](CC(C)C)NC(=O)[C@H](CC(C)C)NC(=O)OCc1ccccc1 (Cbz-Leu-Leu-Leu-aldehyde)
active: [1] 0.235 µM | [2] 0.166 µM | [3] 0.469 µM | [4] 0.105 µM | [7] 0.526 µM | [8] 0.59 µM | [9] 2.35 µM | [5] 0.469 µM | [6] 0.118 µM

CC(=O)N[C@@H]1[C@H](O[C@@H]2c3ccc(c(Cl)c3)Oc3cc4cc(c3O[C@H]3O[C@H](CO)[C@@H](O)[C@H](O)[C@H]3NC(=O)CCCCCCCC(C)C)Oc3ccc(cc3Cl)C[C@H]3NC(=O)[C@H](N)c5ccc(O)c(c5)Oc5cc(O)cc(c5)[C@H](NC3=O)C(=O)N[C@H]4C(=O)N[C@H]3C(=O)N[C@@H]2C(=O)N[C@@H](C(=O)O)c2cc(O)cc(O[C@H]4O[C@H](CO)[C@@H](O)[C@H](O)[C@H]4O)c2-c2cc3ccc2O)O[C@H](CO)[C@@H](O)[C@@H]1O
inactive: [1] | [2] | [3] | [4] | [5] | [6]

CC(=O)[C@]1(O)Cc2c(O)c3c(c(O)c2[C@@H](O[C@H]2C[C@H](N)[C@@H](O)[C@H](C)O2)C1)C(=O)c1ccccc1C3=O
active: [1] 0.148 µM | [2] 1.18 µM | [3] 0.235 µM | [4] 2.09 µM | [7] 0.105 µM | [9] 0.148 µM | [5] 0.132 µM | [6] 0.166 µM

C=CC(=O)N1CCc2ccc(-n3c(=O)ccc4cnc5ccc(-c6cnn(C)c6)cc5c43)cc21
active: [1] 0.59 µM | [2] 2.96 µM | [3] 4.69 µM | [4] 2.96 µM | [7] 0.833 µM | [8] 1.32 µM | [9] 1.87 µM | [5] 0.59 µM | [6] 1.66 µM

C#C[C@]1(O)CC[C@@H]2[C@@H]3CCc4cc(O)ccc4[C@H]3CC[C@@]21C
active: [1] 18.7 µM | [2] 16.6 µM | [3] 20.9 µM | [4] 16.6 µM | [7] 14.8 µM | [8] 3.72 µM | [9] 14.8 µM | [6] 3.72 µM

CCOC(=O)[C@@H](N)Cc1ccc(-c2cc(O[C@H](c3ccc(Cl)cc3-n3ccc(C)n3)C(F)(F)F)nc(N)n2)cc1
active: [1] 18.7 µM | [2] 10.5 µM | [3] 20.9 µM | [4] 10.5 µM | [8] 18.7 µM | [9] 11.8 µM | [5] 11.8 µM | [6] 18.7 µM

CC(=O)O[C@H]1C[C@@H]2CC[C@H]3[C@H]4C[C@H]([N+]5(C)CCCCC5)[C@@H](OC(C)=O)[C@@]4(C)CC[C@@H]3[C@@]2(C)C[C@H]1[N+]1(C)CCCCC1
inactive: [1] | [2] | [3] | [4] | [7] | [5] | [6]

C[C@H](NC(=O)Cc1cc(F)cc(F)c1)C(=O)N[C@H](C(=O)OC(C)(C)C)c1ccccc1
inactive: [1] | [2] | [4] | [8] | [6]
active: [3] 4.69 µM

Cc1nc(NC(=O)N2CCC[C@@H]2C(N)=O)sc1-c1ccnc(C(C)(C)C(F)(F)F)c1
inactive: [2] | [10]
active: [1] 5.26 µM | [3] 10.5 µM | [7] 1.48 µM | [8] 4.18 µM | [9] 0.59 µM | [6] 0.148 µM

Nc1ncn([C@@H]2O[C@H](CO)[C@@H](O)[C@@H]2O)c(=O)n1
active: [1] 3.32 µM | [2] 9.35 µM | [3] 8.33 µM | [4] 1.32 µM | [10] 1.87 µM | [8] 13.2 µM | [6] 3.72 µM

CC1(C)[C@H](O[C@H]2O[C@H](C(=O)O)[C@@H](O)[C@H](O)[C@H]2O[C@@H]2O[C@H](C(=O)O)[C@@H](O)[C@H](O)[C@H]2O)CC[C@@]2(C)[C@H]1CC[C@]1(C)[C@H]2C(=O)C=C2[C@H]3C[C@@](C)(C(=O)O)CC[C@]3(C)CC[C@]21C
inactive: [1] | [2] | [3] | [4] | [8] | [6]

c1cc(N[C@@H]2CCNC2)nc(-c2cnc3ccc(-c4cn[nH]c4)cn23)c1
active: [1] 5.9 µM | [2] 2.64 µM | [3] 16.6 µM | [4] 16.6 µM | [7] 11.8 µM | [8] 14.8 µM | [5] 2.96 µM | [6] 13.2 µM

C[C@H](NCc1ccc2c(c1)nc(NC(=O)c1ccc(-c3cn[nH]c3)s1)n2CCc1ccccc1)C(C)(C)C
active: [1] 1.48 µM | [2] 0.418 µM | [3] 2.35 µM | [4] 0.743 µM | [7] 0.935 µM | [9] 2.35 µM | [5] 0.59 µM | [6] 1.05 µM

O=C(O)C(=O)Nc1cccc(C2=NN=N[N]2)c1
inactive: [1] | [2] | [3] | [4] | [5] | [6]

CO[C@@H]1[C@@H](O)[C@H](O)[C@@H](n2c3c(Cl)cccc3c3c4c(c5c6cccc(Cl)c6[nH]c5c32)C(=O)NC4=O)O[C@@H]1CO
active: [1] 0.59 µM | [2] 0.118 µM | [3] 0.469 µM | [4] 0.743 µM | [8] 2.64 µM | [9] 5.9 µM | [5] 2.35 µM | [6] 0.833 µM

CC1(C)CC(O)CC(C)(C)N1[O]
inactive: [1] | [2] | [3] | [4] | [8] | [6]

CN(C)c1ccc(C(=O)NCCCCCCC(=O)NO)cc1
active: [1] 0.469 µM | [2] 0.0662 µM | [3] 0.235 µM | [4] 0.0935 µM | [10] 0.0418 µM | [8] 2.96 µM | [5] 0.743 µM | [6] 0.833 µM

Nc1ccn(C[C@@H](CO)OCP(=O)(O)O)c(=O)n1
inactive: [1] | [2] | [3] | [4] | [8] | [5] | [6]

CC(C=CC=C(C)C=CC1=C(C)CCCC1(C)C)=CC=CC=C(C)C=CC=C(C)C=CC1=C(C)CCCC1(C)C
inactive: [3]
active: [1] 16.6 µM | [2] 11.8 µM | [8] 13.2 µM | [9] 14.8 µM

Nc1nc(N)c2nc(-c3cccc(O)c3)c(-c3cccc(O)c3)nc2n1
active: [1] 4.69 µM | [2] 4.18 µM | [4] 13.2 µM | [7] 7.43 µM | [10] 7.43 µM | [9] 20.9 µM | [5] 26.4 µM | [6] 4.18 µM

Nc1ccn(C2CO[C@H](CO)O2)c(=O)n1 (some centres undefined)
active: [3] 0.833 µM | [9] 4.69 µM
inactive: [1] | [2] | [6]

CN1[C@H]2CC(OC(=O)[C@@H](CO)c3ccccc3)C[C@H]1[C@H]1O[C@H]12 (some centres undefined)
inactive: [1] | [2] | [4] | [8] | [5] | [6]
active: [7] 0.007 µM

O=C1NC(O)CCN1[C@@H]1O[C@H](CO)[C@H](O)[C@H]1O (some centres undefined)
inactive: [1] | [2] | [4] | [8] | [5] | [6]

C#Cc1cccc(Nc2ncnc3cc(OCCOC)c(OCCO)cc23)c1
active: [1] 1.18 µM | [2] 0.0187 µM | [4] 1.48 µM | [10] 0.132 µM

CC(=O)O[C@]1(C(C)=O)CC[C@H]2[C@@H]3C=C(C)C4=CC(=O)CC[C@]4(C)[C@@H]3CC[C@@]21C
active: [1] 8.33 µM | [2] 9.35 µM | [3] 9.35 µM | [9] 18.7 µM | [6] 7.43 µM
inactive: [8]

Nc1nc(=O)n([C@H]2C[C@H](O)[C@@H](CO)O2)cc1F
inactive: [1] | [8]
active: [2] 0.0418 µM | [4] 0.059 µM | [6] 16.6 µM

CC(=O)N[C@H]1[C@@H]([C@H](O)[C@H](O)CO)OC(C(=O)O)=C[C@@H]1N=C(N)N
inactive: [1] | [2] | [3] | [6]

COc1cc2c(Nc3ccc(Cl)c(Cl)c3F)ncnc2cc1OCC1C[C@@H]2CN(C)C[C@H]2C1
active: [1] 2.35 µM | [2] 5.9 µM | [3] 5.26 µM | [7] 1.87 µM | [8] 2.35 µM | [9] 23.5 µM | [6] 2.09 µM

Cn1c(Nc2ccc(C(F)(F)F)cc2)nc2cc(Oc3ccnc(-c4ncc(C(F)(F)F)[nH]4)c3)ccc21
active: [1] 3.72 µM | [2] 14.8 µM | [4] 5.26 µM | [7] 11.8 µM | [10] 5.9 µM | [5] 6.62 µM
